Out of some 240,000 compounds screened, about 15 (0.006%) were called active. Only a sample is shown. Unmarked numbers belong to inactive results. Calls follow the shape of the dose curve; as a rule, active = well fitted inhibition curve with a large enough effect; inconclusive = small, poorly fitted or top-dose-only effect, or effect the other way, or another doubt; inactive = no such curve, though single readings can be large or run the other way.
molecular target: Lysosomal alpha-glucosidase (Homo sapiens) (UniProt P10253); assay: qHTS Assay for Inhibitors and Activators of Human alpha-Glucosidase From Spleen Homogenate; conditions: 4-MU-alpha-glucoside fluorescence; series mostly up to 79.9 µM; activity change, negative = inhibition: at the top concentration;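 also: 0% = enzyme with vehicle and -100% = no enzyme basal signal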
Source text: NIH Chemical Genomics Center [NCGC] NIH Molecular Libraries Probe Production Centers Network [MLPCN] MLPCN Grant: R03 MH084841-01 Assay Submitter (PI): Wei Zheng NCGC Assay Overview: Alpha-glucosidase is responsible for the hydrolysis of terminal, non-reducing 1,4-linked alpha-D-glucose residues, which releases alpha-D-glucose. It is a lysosomal hydrolase that is required for the degradation of a small percentage (1-3%) of cellular glycogen in humans. Deficiency of this enzyme results in glycogen-storage disease type II (GSDII), also referred to as Pompe disease, an autosomal recessive disorder. Structurally normal glycogen is accumulated in the lysosomes and cytoplasm in affected patients, primarily in muscle tissues. Excessive glycogen storage within lysosomes may interrupt normal functioning of other organelles and leads to cellular injury. In turn, this leads to enlargement and dysfunction of the entire organ involved (eg: cardiomyopathy and muscle weakness). It has been reported that the improper folding and trafficking of alpha-glucosidase resulting from genetic mutations may account for a significant number of Pompe patients. […] We optimized this alpha-glucosidase assay in 1536-well plate format for identification of novel small molecule inhibitors or activators with structures other than the sugar analogs in order to develop new pharmacological chaperones. In particular, this assay is directed towards discovering compounds active in a more natural setting, tissue homogenate, that may have been missed by screens of the purified enzyme under more stringent conditions.
NCGC Assay Protocol Summary: This is a fluorogenic enzyme assay with 4-methylumbelliferyl-alpha-D-glucopyranoside as the substrate and human spleen homogenate containing alpha-glucosidase as the enzyme preparation. Upon hydrolysis of this fluorogenic substrate, the resulting product, 4-methylumbelliferone (which excites at 365 nm and emits at 440 nm) can be detected by a fluorescence plate reader. Data were normalized to the controls for basal activity (without enzyme) and 100% activity (with enzyme). The AC50 values were determined from concentration-response data modeled with the standard Hill equation. Assay buffer: 50 mM citric acid (titrated with potassium phosphate to pH 5.0), 0.01% Tween-20 (pH 5.0 is an optimal condition for this enzyme assay) 1536-well assay protocol for the alpha-glucosidase from human spleen homogenate: (1) Add 2 ul/well spleen homogenate (1 ug) (2) Add 23 nL compounds in DMSO solution. The final titration was 0.5 nM to 58 uM. (3) Add 2 ul of substrate (1 mM final) (4) Incubate at 37 C for 40 min (5) Add 2 ul stop solution (1M NaOH and 1M Glycine mixture, pH 10) (6) Detect the assay plate in a ViewLux plate reader (PerkinElmer) with Ex=365 nm and Em=440nm. Keywords: Alpha-glucosidase, Pompe Disease, pharmacological chaperone, chaperone therapy, high throughput screening, alpha-glucosidase inhibitor, MLSMR, MLSCN, NIH Roadmap, qHTS and NCGC

| Molecule | activity change, negative = inhibition | outcome |
| --- | --- | --- |
| O=C(Nc1cc(C(=O)Nc2ccc(S(=O)(=O)O)cc2)cc(C(=O)Nc2ccc(S(=O)(=O)O)cc2)c1)Nc1cc(C(=O)Nc2ccc(S(=O)(=O)O)cc2)cc(C(=O)Nc2ccc(S(=O)(=O)O)cc2)c1 | -9.55% |  |
| O=c1[nH]c(CN2CCN(S(=O)(=O)c3ccc4c(c3)OCCO4)CC2)nc2sc3c(c12)CCCC3 | -15.2% |  |
| CC(Oc1ccc(Br)cc1Br)C(=O)NC1CCCC1 (stereo not given) | -1.67% |  |
| O=C(O)C1CC=CC2CCN(C3CCCCC3)C(=O)C21 (stereo not given) | 0.181% |  |
| COc1ccc(Br)cc1C1C2C=CCC(C)C2C(=O)N1Cc1ccccc1 (stereo not given) | -1.05% |  |
| CCCCC/C=C\C/C=C\CCCCCCCCCC(N)=O | 6.05% |  |
| CCCCN(CC)C(=O)c1ccccc1Oc1ccccc1 | -0.108% |  |
| O=C(COc1ccc(/C=N/NS(=O)(=O)c2ccccc2)cc1)NCCc1ccccc1 | -1.54% |  |
| Oc1ccc(N2CCN(C(=S)NCc3ccccc3)CC2)cc1 | 5.73% |  |
| COc1ccc(C[C@H](C(=O)O)N2C(=O)c3ccc(C(=O)O)cc3C2=O)cc1 | 6.17% |  |
| CCNc1nc(NC(C)C)nc(N2CC(=O)N(CC(=O)OCC)C2=N)n1 | 4.96% |  |
| Cc1cc2oc(C(=O)Nc3c(C)n(C)n(-c4ccccc4)c3=O)c(C)c2cc1Cl | 2.59% |  |
| CC1(C)Cc2nc3sc4c(SCC(=O)NC(c5ccccc5)c5ccccc5)ncnc4c3cc2CO1 | 0.724% |  |
| FC(F)(F)c1nc(-c2ccccc2)ncc1-c1nnnn1-c1ccccc1 | -4.01% |  |
| CCCCNc1ccc(C(=O)Nc2cccc(C)n2)cc1[N+](=O)[O-] | -0.299% |  |
| COc1cc(NS(=O)(=O)c2ccc3ccccc3c2)c2ncccc2c1 | -1.54% |  |
| CC/C(=N\NC(=O)c1ccccc1Cl)c1ccc(Br)s1 | -2.79% |  |
| Cc1noc(C)c1-c1ccc2ncnc(NC(C)c3ccco3)c2c1 (stereo not given) | 2.91% |  |
| CN(C)CCc1c[nH]c2ccc(Cn3cncn3)cc12 | -4.52% |  |
| CC1CCC(C(C)C)C(=O)/C1=C\c1ccc(NC(=O)CCC(=O)O)cc1 (stereo not given) | -3.03% |  |
| O=c1[nH]c2cccnc2n(CCNc2ncc(C(F)(F)F)cc2Cl)c1=O | -8.68% |  |
| NC1CCN(O)C1=O (stereo not given) | -4.38% |  |

| Molecule | activity change, negative = inhibition | outcome |
| --- | --- | --- |
| CN1CCN2c3ccccc3Cc3ccccc3[C@@H]2C1 |  | inactive |
| C=C1CCN(C(CC(C)C)C(=O)N2CCOCC2)S(=O)(=O)c2ccccc21 (stereo not given) | -3.94% |  |
| CCN(CC)/[N+]([O-])=N/Oc1cc(O/[N+]([O-])=N/N2CCCC2CO)c([N+](=O)[O-])cc1[N+](=O)[O-] (stereo not given) | 13.4% |  |
| Cc1cccc([C@H]2[C@@H]3C=CC[C@@H](C)[C@@H]3C(=O)N2Cc2ccccc2)c1 | 5.28% [at 119 µM] |  |
| CCOC(=O)C1=C(C)c2ccccc2OC1C(=O)OCC (stereo not given) | -1.48% [at 119 µM] |  |
| O=C(O)CCn1c(O)c(C=C2N=c3ccccc3=N2)sc1=S | 5.64% |  |
| COc1cc(OC)c2c(c1C(CCN1CCCCC1)c1ccc(N(C)C)cc1)OC(=O)CC2c1ccc(N(C)C)cc1 (stereo not given) | -1.04% |  |
| O=C1CN(Cc2ccccc2)S(=O)(=O)c2ccccc21 | 4.09% |  |
| Cc1cc(=O)oc2cc(NC(=O)C3CC(=O)N(Cc4ccccc4)C3)ccc12 (stereo not given) | -3.26% |  |
| Cc1c(CN2CCC(CO)(CCOc3ccccc3)CC2)[nH]c2ccc(Cl)cc12 | -2.21% |  |
| CC(C)=CCN1CCC2(CCc3ccccc32)CC1 | 2.89% |  |
| CC(CNc1ccc([N+](=O)[O-])cc1)NC(=O)c1ccccc1Br (stereo not given) | -6.77% |  |
| CC1CCN(S(=O)(=O)c2ccc3ncn(CC(=O)N(C)C4CCCCC4)c(=O)c3c2)CC1 | -4.28% |  |
| OC(COCC1COc2ccccc2O1)CN1CCN(c2ccc(F)cc2)CC1 (stereo not given) | -10.7% |  |
| C=C(C)C(=O)c1ccc(F)cc1 | 6.52% |  |
| CC[C@H](C)[C@H](NC(=O)[C@@H](N)CCC(=O)O)C(=O)N[C@@H](CC(C)C)C(=O)N[C@@H](CC(=O)O)C(=O)N[C@H](C(=O)N1CCC[C@H]1C(=O)N[C@@H](CO)C(=O)N[C@H](C(=O)O)[C@@H](C)O)C(C)C | 5.13% |  |
| H-EHIPA-OH | 3.99% |  |
| O=C(NCCCCc1ccccc1)C1CC(c2ccc([N+](=O)[O-])cc2)=NO1 (stereo not given) | 3.76% |  |
| COc1ccccc1-c1nnc(NC(=O)c2ccc3ncsc3c2)o1 | 2.72% |  |
| CN1CCN(c2cc3c(cc2F)c(=O)c(C(=O)O)cn3CCF)CC1 | 2.34% |  |
| CCOC(OCC)OCC | -1.22% |  |
| Oc1ccc(-c2c(-c3ccccc3)nn3c(C(F)(F)F)cc(C(F)(F)F)nc23)cc1 | 3.91% |  |

| Molecule | activity change, negative = inhibition | outcome |
| --- | --- | --- |
| O=C(NCCCNc1ccc([N+](=O)[O-])cc1Cl)c1ccccc1F | -9.07% |  |
| COCCCNC(=S)N1CCCC(c2nc3cc(C)c(C)cc3[nH]2)C1 (stereo not given) | -4.36% |  |
| Brc1ccc2ncnc(NCc3cccnc3)c2c1 | 7.88% |  |
| CCCC1=Nc2cc(C(=O)NCc3ccco3)ccc2Sc2ccccc21 | -5.63% |  |
| CCOC(=O)c1c(C)n(C)c2ccc(OC)c(NS(=O)(=O)CC)c12 | -20% |  |
| C/C=C(\C)C(=O)NCCN1C2=NC[C@H](Cc3ccc(O)cc3)N2C[C@@H]1Cc1ccc(OC)cc1 | 2.08% |  |
| COc1ccc(C2=Nn3c(nnc3-c3ccccc3O)SC2)cc1 | -1.69% |  |
| Cn1ccc(=NC=C(C#N)C#N)c2ccccc21 | -4.74% |  |
| COc1ccc(C2=NN(C(=O)c3cccnc3)C(c3ccccc3)C2)cc1 (stereo not given) | -4.5% |  |
| Cc1cc(N(C)C)nc(Cl)n1 | 2.22% |  |
| O=C(CSc1cccc[n+]1[O-])c1ccc(-c2ccccc2)cc1 | -7.13% |  |
| COc1cccc(CC2(CO)CCN(Cc3cnc(-c4cccc(C)c4)nc3)CC2)c1 | 3.73% |  |
| O=C(Nc1ccccc1F)c1ccccc1-c1ccc(C(F)(F)F)cc1 | -4.73% |  |
| O=[N+]([O-])c1ccccc1SNc1ccccn1 | 0.477% |  |
| N#Cc1cccc(CS(=O)(=O)c2nnnn2-c2cc(C(F)(F)F)cc(C(F)(F)F)c2)c1 | 2.12% |  |
| FC(F)(F)c1cccc(-c2cc3ccccc3nc2N2CCCC2)c1 | -3.49% |  |
| O=C(Nc1ccc(Cl)cc1)/C(=C1\CCCN1)[N+](=O)[O-] | 0.902% |  |
| Cc1noc(C)c1-c1ccc2ncnc(NCc3ccc4[nH]ccc4c3)c2c1 | 10.6% |  |
| COc1ccc(Cl)cc1NC(=O)COC(=O)C(CC(C)C)N1C(=O)C2CC=CCC2C1=O (stereo not given) | 1.56% |  |
| O=C(CCl)Nc1cccc(CP(=O)(c2ccccc2)c2ccccc2)c1 | 5.31% |  |
| Cc1ccc(CNC(=O)C2(C(F)(F)F)C/C(=C\Cc3ccccc3)CCCO2)o1 (stereo not given) | 0.641% |  |
